Assay results published in PubChem BioAssay (EPA / NIEHS).
Several values for one entry are separate records, joined by “and”; a condition that tells them apart may be missing. Equal values may be shown once. Activity calls are given as the source filed them. Rule for the calls: active = hit-call score of the fitted dose curve at least 0.9, where 1 is the maximum; inconclusive = response in the unintended direction; inactive = score below 0.9.

target: Peroxisome proliferator-activated receptor gamma (Homo sapiens) (UniProt P37231); experiment: OT_PPARg_PPARgSRC1_1440: Odyssey Thera (OT) 24-hour Protein-Complementation Assay for Peroxisome Proliferator-activated Receptor Gamma/ SRC-1 Co-activator (AID 2283388);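 note: nuclear to cytoplasmic ratio of reconstituted Venus YFP fluorescence in fixed imaged cells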
Sequence (P37231 whole entry, looked up, the tested form may be a part): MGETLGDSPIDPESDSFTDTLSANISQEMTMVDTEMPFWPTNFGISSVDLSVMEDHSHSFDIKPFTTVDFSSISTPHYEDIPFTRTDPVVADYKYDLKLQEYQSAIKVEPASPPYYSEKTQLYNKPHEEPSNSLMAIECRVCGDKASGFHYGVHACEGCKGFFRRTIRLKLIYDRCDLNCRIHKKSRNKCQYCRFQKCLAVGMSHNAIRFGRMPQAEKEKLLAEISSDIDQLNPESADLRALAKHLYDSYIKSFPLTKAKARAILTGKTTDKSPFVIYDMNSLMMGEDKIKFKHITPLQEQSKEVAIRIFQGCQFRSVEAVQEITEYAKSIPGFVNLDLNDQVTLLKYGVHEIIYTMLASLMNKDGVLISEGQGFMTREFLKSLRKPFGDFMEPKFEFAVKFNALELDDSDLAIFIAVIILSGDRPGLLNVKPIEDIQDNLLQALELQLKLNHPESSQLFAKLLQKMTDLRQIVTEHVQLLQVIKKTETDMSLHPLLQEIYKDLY
In short: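 Readout: nuclear-to-cytoplasmic 488 nm fluorescence ratio, ≥350 cells per image, 8 images per well, after 24 h compound exposure of HEK293T expressing PPARg/SRC-1 split-YFP fusions. Activity fitted in positive direction against DMSO.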

outcome, inactive:
Cc1ccc(S(=O)(=O)O)cc1C
CC(C)=CCC/C(C)=C\CO
Cn1cnc([N+](=O)[O-])c1Sc1ncnc2nc[nH]c12
CCn1nc(Cc2ccccc2)cc1C1CCN(C[C@H]2C[C@H](N(C)[C@@H](C(=O)O)C(C)C)C[C@@H]2c2cccc(F)c2)CC1
CC(=O)OCCC(C)C
COCCOCCOCCOC
O=C(OC[C@H]1O[C@@H](OC(=O)c2cc(O)c(O)c(OC(=O)c3cc(O)c(O)c(O)c3)c2)[C@H](OC(=O)c2cc(O)c(O)c(OC(=O)c3cc(O)c(O)c(O)c3)c2)[C@@H](OC(=O)c2cc(O)c(O)c(OC(=O)c3cc(O)c(O)c(O)c3)c2)[C@@H]1OC(=O)c1cc(O)c(O)c(OC(=O)c2cc(O)c(O)c(O)c2)c1)c1cc(O)c(O)c(OC(=O)c2cc(O)c(O)c(O)c2)c1
CCCN(C1CCN(C(=O)C2CCNCC2)CC1)[C@@H]1CCc2ccc(OC)cc2C1
CCCCCCCCCCCCc1ccccc1
Cc1ccc(C)c(O)c1
CC[C@H]1OC(=O)[C@H](C)[C@@H](O[C@H]2C[C@@](C)(OC)[C@@H](O)[C@H](C)O2)[C@H](C)[C@@H](O[C@@H]2O[C@H](C)C[C@H](N(C)C)[C@H]2O)[C@](C)(O)C[C@@H](C)C(=O)[C@H](C)[C@@H](O)[C@]1(C)O
O=C1CCCCCN1
O=C1CCC(N2C(=O)c3ccccc3C2=O)C(=O)N1 (configuration not stated)
C=CC(=C)CCC=C(C)C
O=P(OC(CCl)CCl)(OC(CCl)CCl)OC(CCl)CCl
CCCC(=O)OCC
CCCCCCc1ccc(O)cc1O
C1=CCCC=CCCC=CCC1
COc1ccc2sc(C(=O)Nc3nnn[nH]3)c(OC(C)C)c2c1
On1ccccc1=S
CC(C)CCCCCCOC(=O)c1ccc(C(=O)OCCCCCCC(C)C)c(C(=O)OCCCCCCC(C)C)c1
CCNc1ccccc1
COC(=O)CC(=O)OC
CCOC(=O)CC(CC(=O)OCC)(OC(C)=O)C(=O)OCC
CC/C(=C\C(=N/O)C(N)=O)C(C)[N+](=O)[O-] (configuration not stated)
CC(O)CN(CCN(CC(C)O)CC(C)O)CC(C)O (configuration not stated)

AC50, active:
CCc1cc(SCc2sc(-c3ccc(C(F)(F)F)cc3)nc2CN2CCN(c3ccc(OC)cc3)CC2)ccc1OCC(=O)O 723 nM and 1.02 µM
